Test results taken from the supplement of paper PMC12636033.
± gives the standard deviation of the averaged measurements. Over roughly 33,000 sequences, “E-score (rank enrichment, -0.5 to 0.5)” has its median near -0.0043; the highest 2% begin near 0.24. The sample holds the highest values, similar sequences and a random draw of the others, so the mix is not that of the screen.

Each sequence was assayed on 2Sp-muMax20 (muMax20 with two 2,6-bis(methyl)pyridine Cys staples) (assay: PBM 8-mer E-score (E-score (rank enrichment, -0.5 to 0.5)); higher = stronger preferential binding).
Procedure: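 Protein binding microarray (universal PBM chip covering all 10-mers in fixed probe flanks) with chemically synthesized human Max(13-93) bHLH-LZ analogs (not full-length Max) bearing noncanonical residues (hArg, Tha, Aib, Nle at 65) and aromatic Cys staples. Read-out per 8-mer (and its reverse complement): E-score (rank-based enrichment, -0.5 to 0.5) and Z-score of median probe intensity.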

| Sequence | PBM 8-mer E-score |
| --- | --- |
| AGCTGACT | -0.0778 ± 0.023 |
| TGTTAGAA | 0.125 ± 0.12 |
| GTGCAATA | 0.0506 ± 0.012 |
| ACCCCAAG | 0.167 ± 0.067 |
| ACTGAACG | -0.181 ± 0.086 |
| GGCAGTAC | 0.105 ± 0.086 |
| AATGTTAC | 0.0165 ± 0.1 |
| GTTTAATA | 0.203 ± 0.062 |
| CGACGAGA | -0.147 ± 0.078 |
| AAATATGG | 0.18 ± 0.0044 |
| ACGTTAAG | 0.137 ± 0.027 |
| AATCGCAG | 0.142 ± 0.046 |
| ATGGAGGG | 0.168 ± 0.038 |
| GAGGGCAA | 0.00807 ± 0.048 |
| GGCCCCAA | 0.00781 ± 0.067 |
| ACATATGG | 0.0892 ± 0.04 |
| GTATCATA | 0.255 ± 0.024 |
| CCTGCCCG | -0.0476 ± 0.0022 |
| AACACACG | 0.0266 ± 0.031 |
| GCACAATA | -0.00579 ± 0.025 |
| AAGATATC | 0.211 ± 0.14 |
| TCCAACGA | -0.0483 ± 0.18 |
| TGACCTCA | -0.183 ± 0.016 |
| ATTATGTC | -0.0254 ± 0.039 |
| TGATGCCA | 0.033 ± 0.029 |

| Sequence | PBM 8-mer E-score |
| --- | --- |
| CCCACCGC | 0.0543 ± 0.035 |
| CACATATG | 0.112 ± 0.013 |
| ATTTAAAG | 0.0431 ± 0.059 |
| TATAGAGA | -0.0265 ± 0.04 |
| ATTACAGA | -0.0244 ± 0.14 |
| CGAATGCG | 0.0188 ± 0.013 |
| GCTTGTCA | -0.15 ± 0.028 |
| ATGCGTTA | 0.243 ± 0.018 |
| AAAGCTGA | 0.285 ± 0.0073 |
| CCATCGAC | -0.131 ± 0.028 |
| CAAGATAA | 0.276 ± 0.014 |
| AAGGGTTG | 0.0285 ± 0.053 |
| ATGGCGTC | -0.112 ± 0.017 |
| GAGGCCTA | -0.184 ± 0.066 |
| AAATTGAT | 0.113 ± 0.046 |
| AGGTATCA | 0.238 ± 0.043 |
| AAATGGCA | 0.155 ± 0.028 |
| GTATCTCA | 0.17 ± 0.075 |
| AGCATTAC | -0.0132 ± 0.0023 |
| TATGTACA | 0.25 ± 0.028 |
| CATTGTCA | -0.0464 ± 0.016 |
| GCTGTTCA | 0.0277 ± 0.084 |
| TGAACGAA | 0.0338 ± 0.048 |
| TACCTCGA | -0.079 ± 0.12 |
| CGAAGTGC | 0.0928 ± 0.034 |

| Sequence | PBM 8-mer E-score |
| --- | --- |
| ATGATACG | 0.271 ± 0.071 |
| AACGTCAT | 0.0419 ± 0.012 |
| GCATCCAC | 0.0775 ± 0.049 |
| TTAGGAAA | -0.00284 ± 0.012 |
| ATTATAAG | 0.28 ± 0.0046 |
| ACTTGAAG | 0.186 ± 0.027 |
| CACGTGCG | 0.4142 ± 0.0019 |
| ATTCGTTG | -0.0514 ± 0.066 |
| CCAAACTA | 0.241 ± 0.0054 |
| CTACTACA | 0.0934 ± 0.18 |
| AGTCACGA | -0.0662 ± 0.009 |
| ACTTTCCG | 0.00749 ± 0.064 |
| CATTTTAA | 0.167 ± 0.029 |
| CTTTAATA | 0.207 ± 0.016 |
| CCACATGG | 0.161 ± 0.014 |
| CGACCACC | -0.142 ± 0.0047 |
| CATGTTGC | 0.1 ± 0.094 |
| ATAATCTG | 0.123 ± 0.1 |
| ACGCGAAT | 0.0678 ± 0.068 |
| ATAAGGAA | -0.0884 ± 0.043 |
| ATTAATTA | 0.312 ± 0.065 |
| GTGTGATA | 0.15 ± 0.061 |
| ATATATAC | 0.252 ± 0.015 |
| ATTTCGTC | 0.279 ± 0.019 |
| AGTTGAAA | -0.0343 ± 0.15 |

| Sequence | PBM 8-mer E-score |
| --- | --- |
| GTCCTTTA | -0.0713 ± 0.029 |
| ATGCGTAA | 0.238 ± 0.025 |
| ATGCGTAG | 0.259 ± 0.071 |
| ATACTTTA | 0.255 ± 0.07 |
| ATTATAAA | 0.263 ± 0.069 |
| TGCGCGCA | 0.1734 ± 0.0016 |
| AACAGATC | 0.243 ± 0.058 |
| ATGCATCG | 0.0497 ± 0.074 |
| CAGGATCC | 0.0142 ± 0.1 |
| GACCCATA | 0.188 ± 0.032 |
| ATACAAGA | 0.0902 ± 0.1 |
| CACCCTCG | 0.07079 ± 0.00033 |
| ACACCGAA | -0.0827 ± 0.029 |
| GAAACATA | 0.254 ± 0.015 |
| ACGAGCCG | -0.0923 ± 0.041 |
| CATTTATA | 0.141 ± 0.023 |
| GTCTCGTA | -0.016 ± 0.023 |
| CTTAAATA | 0.139 ± 0.098 |
| AAAGGGGT | 0.123 ± 0.013 |
| AATTGGGG | 0.228 ± 0.06 |
| AGGGCGAG | 0.00325 ± 0.014 |
| AACGCGTG | 0.13 ± 0.022 |
| AAACCCCA | 0.293 ± 0.022 |
| AGTAATAG | 0.254 ± 0.02 |
| GTATATGA | 0.0252 ± 0.077 |

| Sequence | PBM 8-mer E-score |
| --- | --- |
| CGGTATCA | -0.1599 ± 0.00081 |
| ATCACCAT | 0.103 ± 0.052 |
| ATCAAGAC | -0.00991 ± 0.011 |
| GAATATAA | 0.215 ± 0.056 |
| ATTTGTTA | 0.228 ± 0.064 |
| AGTATATA | 0.273 ± 0.03 |
| CCCCGCCA | 0.246 ± 0.071 |
| TAGGTCCA | -0.13 ± 0.058 |
| CAATAACG | 0.0434 ± 0.0082 |
| AGCCTTGG | 0.0479 ± 0.022 |
| AAATATAC | 0.087005 ± 2.1e-05 |
| TCAGGGGA | 0.143 ± 0.019 |
| AATTCTTC | 0.0644 ± 0.062 |
| TACTGCTA | 0.126 ± 0.038 |
| TAAGAGCA | 0.145 ± 0.072 |
| ACCTCCCC | 0.0632 ± 0.019 |
| AGACTTAG | -0.023 ± 0.017 |
| AATTTGGA | 0.0583 ± 0.086 |
| ACCTAAGT | -0.0381 ± 0.043 |
| GCCCGCCA | -0.0439 ± 0.026 |
| GAGGCCGC | -0.291 ± 0.046 |
| ACATGTTA | 0.3172 ± 0.0015 |
| AACGCGCT | -0.0289 ± 0.021 |
| AGCATGTG | 0.223 ± 0.016 |
| ATCAAACA | 0.26 ± 0.0065 |

| Sequence | PBM 8-mer E-score |
| --- | --- |
| GGTCGGGA | -0.25 ± 0.0058 |
| AAACTATA | 0.115 ± 0.0056 |
| TGGATACA | 0.213 ± 0.13 |
| CGGTGGGA | -0.0291 ± 0.0059 |
| ATTCGAGC | -0.0718 ± 0.14 |
| CCCGCCCG | 0.16 ± 0.065 |
| GCGCGTGA | 0.2082 ± 0.00059 |
| TAGCCCAA | 0.0851 ± 0.013 |
| GAGGTCCC | -0.243 ± 0.0028 |
| ATGCATAC | 0.258 ± 0.12 |
| GCTTAGTA | 0.0418 ± 0.019 |
| AACCCTTC | 0.0889 ± 0.037 |
| AGACAATG | 0.00664 ± 0.0054 |
| AGATATAT | 0.252 ± 0.043 |
| AATTTATC | 0.105 ± 0.038 |
| CACAACGG | -0.145 ± 0.066 |
| CCGTTACA | 0.0269 ± 0.097 |
| GTTGAAGA | 0.0675 ± 0.033 |
| ACCCCTGG | -0.144 ± 0.039 |
| CAACTTGC | -0.157 ± 0.011 |
| ACACTTTG | 0.0709 ± 0.076 |
| AGCGCGTC | -0.117 ± 0.097 |
| ATCACATA | 0.187 ± 0.0085 |
| CATTATAG | 0.0091 ± 0.076 |
| CATGCAGG | 0.0699 ± 0.036 |

| Sequence | PBM 8-mer E-score |
| --- | --- |
| CTTCCCCA | 0.0675 ± 0.046 |
| CCGAGCTC | -0.137 ± 0.0056 |
| CCATAGTA | 0.144 ± 0.0076 |
| GCCCGGGC | -0.296 ± 0.055 |
| AATGGGTA | 0.0946 ± 0.14 |
| ACGTGGTC | 0.129 ± 0.092 |
| AAACGGCC | 0.2844 ± 0.0015 |
| AGTTCCAA | -0.0402 ± 0.057 |
| AGGAGCCC | 0.00737 ± 0.03 |
| TCCCTCCA | -0.114 ± 0.086 |
| CCTCTTAA | 0.0544 ± 0.11 |
| AAAAGCTG | 0.272 ± 0.0057 |
| AAGCTTAC | 0.084 ± 0.0037 |
| CCTTCTCC | -0.1487 ± 0.00034 |
| CCTTATTC | -0.0629 ± 0.052 |
| CACGCCCG | 0.0249 ± 0.038 |
| ATCACCAC | 0.276 ± 0.0035 |
| AAAGCGCA | 0.18 ± 0.0096 |
| CTAAGTTA | 0.0843 ± 0.017 |
| CGTATACG | 0.279 ± 0.086 |
| CGTGGGGA | 0.1018 ± 0.00016 |
| CCCGTGGC | -0.328 ± 0.013 |
